# Records with an inconclusive call do not appear. A call without a number means that no potency is given here. A number with no mark means an inactive call. The source made the active and inactive calls. Calls follow the shape of the dose curve; as a rule, active = well fitted activation curve with a large enough effect in the repeat runs; inconclusive = weak or mixed curves; inactive = flat fitted curve, though single readings scatter.
# Assay: A CellTox Green Cytotoxicity Assay to monitor cytotoxicity in HEK293 cells - 16 hour (AID 1224888); also: nearly all actives have a fitted effect of over 35% in size
# Details: CellTox Green fluorescence; series mostly up to 76.8 µM; activity change: at the top concentration
# From the text: National Center for Advancing Translational Sciences [NCATS]
# NIH Chemical Genomics Center [NCGC]
# U.S. Environmental Protection Agency [EPA]
# National Institutes of Environmental Health Sciences [NIEHS]
# National Toxicology Program [NTP]
# Cell-based models are critical for drug discovery. Determining the natural cytotoxic effects resulting from test compounds is an essential research activity. A CellTox Green Cytotoxicity Assay to monitor cytotoxicity in real time of continues cell culture during 40 hours of the compound treatment was used to screen Tox21 10K library compounds in Hek293 cells. CellTox Green Cytotoxicity Assay is a nonlytic, homogeneous, biofluorescent method to measure cytotoxicity in cell culture after experimental manipulation. The assay system uses a proprietary asymmetric cyanine dye that is excluded from viable cells but preferentially stains the dead cell's DNA. […] Viable cells produce no appreciable increases in fluorescence. Therefore, the fluorescence signal produced by the binding interaction with dead cell DNA is proportional to cytotoxicity.
# The mixture of Hek293 cell suspension and reagents were dispensed at 600cells/6 ul/well in 1536-well tissue culture treated black solid bottom plates using a Multidrop dispenser. After the assay plates were incubated at a 37 C/5% CO2 incubator for 5 hours, 23 nL of compounds dissolved in DMSO, positive and negative controls was transferred to the assay plate by a pintool work station. The plates were incubated at 37 C for 40 hours. The fluorescence intensity were measured at 0h, 8h, 16h, 24h, 32h and 40h time points using ViewLux plate reader during compound treatment.
Compound,Potency,activity change
CN(C)C(=O)C(c1ccccc1)c1ccccc1,inactive,–
O=[N+]([O-])c1ccc(Cl)c(Cl)c1,inactive,–
CCOC(=O)CC(SP(=O)(OC)OC)C(=O)OCC (stereo not given),inactive,–
ClCCOCCCl,inactive,–
Oc1ccc(Cl)cc1,inactive,–
O=S(=O)(O)OOS(=O)(=O)O,inactive,–
OC[C@@H](O)[C@H]1O[C@@H]2O[C@H](C(Cl)(Cl)Cl)O[C@@H]2[C@H]1O,inactive,–
Nc1nc(N)nc(NC2CC2)n1,inactive,–
COP(=S)(OC)Oc1ccc(SC)c(C)c1,inactive,–
COC(C)(C)CCCC(C)C/C=C/C(C)=C/C(=O)OC(C)C (stereo not given),inactive,–
N#Cc1cccc(C#N)c1,inactive,–
NNc1ccccc1,inactive,–
CC(=O)/C=C/c1ccccc1,inactive,–
O=C(O)C(Br)Br,inactive,–
CCNc1nc(Cl)nc(NC(C)C)n1,inactive,–
[N-]=[N+]=CC(=O)OC[C@H](N)C(=O)O,–,"-1.48% [at 35.3 µM, hits give high values]"
N#CN=C(N)N,inactive,–
CNC(=O)O/N=C(\SC)C(=O)N(C)C,inactive,–
Cc1cccc(C)c1N,inactive,–
O=C/C=C/c1ccccc1,inactive,–

Compound,Potency,activity change
O=C(O)CCCc1ccc(N(CCCl)CCCl)cc1,inactive,–
CCCCCCCCCCCCCCCCCC(=O)O,inactive,–
C=CCN=C=S,inactive,–
C/C=C/c1ccc2c(c1)OCO2,inactive,–
CSc1nnc(C(C)(C)C)c(=O)n1N,inactive,–
Nc1cccc(Cl)c1,inactive,–
CC(=O)C1CCOC1=O (stereo not given),inactive,–
Cc1cccc(N)c1C,inactive,–
CNC(=O)O/N=C/C(C)(C)S(C)(=O)=O,inactive,–
Cc1ccc(N=C=O)cc1N=C=O,inactive,–
CCCCC(CC)C(=O)Cl (stereo not given),inactive,–
OCC(O)CCl (stereo not given),inactive,–
Nc1ccc([As](=O)(O)O)cc1,inactive,–
Cc1ccc(N)cc1,inactive,–
CNC(=O)Oc1cccc2ccccc12,inactive,–
C=CC#N,–,-8.89%
CCOc1ccc(N)cc1,inactive,–
Cc1ccc(O)c(C)c1,inactive,–
N#Cc1ccccn1,inactive,–
CNC(=O)O/N=C/C(C)(C)SC,inactive,–

# From PubChem BioAssay (Tox21)
